Assay outcomes: PubChem, National Center for Advancing Translational Sciences (NCATS)
Sm TGR inh – blocks Schistosoma mansoni thioredoxin glutathione reductase; 3% of 360,000 active; purified TGR, DTNB reduction, TNB absorbance 405 nm; Q962Y6; Potency, µM (top dose mostly 114 µM), for the others: at the highest dose activity change, negative = inhibition, usual class: inhibitors; further: potency means the concentration at half of the fitted maximal effect; on the % scale 0 is the no-effect control and ±100 the full control effect; nearly all actives have a fitted effect of over 60% in size
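First, TGR (20 nM dispensed) and NADPH were mixed with compound. Second, a 15 min room-temperature incubation followed. Third, further NADPH and then DTNB were added to start the reaction. Finally, TNB absorbance was monitored kinetically.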
TbPYK inhibitor – inhibitors of Trypanosoma brucei pyruvate kinase. 0.12% of 410,000 active. Potency, µM (highest dose often 76.8 µM), inactives show at the top dose activity, negative = inhibition, usual class: inhibitors. Q57TT1. TbPYK enzyme, Kinase-Glo Plus ATP luminescence, 45 min. AID 624173; further: potency means the concentration at half of the fitted maximal effect; on the % scale 0 is the no-effect control and ±100 the full control effect; nearly all actives have a fitted effect of over 50% in size
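Luminescent Kinase-Glo Plus end-point after 45 min room-temperature reaction of T. brucei pyruvate kinase started with 130 uM ADP (final). Buffer TEA 50 mM pH 7.2 with KCl, MgCl2, BSA, Tween-20; titration-based qHTS with fitted concentration-effect curves.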
Giardia FBPA inh-1 – inhibitors of Giardia lamblia fructose-1,6-bisphosphate aldolase; Potency, µM (top dose mostly 59.6 µM), for inactives: at the highest dose activity, negative = inhibition, hits mostly inhibitors; A8B2U2; 0.71% of 290,000 active; purified Giardia FBPA; AID 2451; further: potency means the concentration at half of the fitted maximal effect; on the % scale 0 is the no-effect control and ±100 the full control effect; nearly all actives have a fitted effect of over 55% in size
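40 nM FBPA preincubated 10 min at RT with compound (up to 57.5 uM final), then substrate plus GAPDH/TPI/NAD/arsenate coupling and diaphorase/resazurin added. Fluorescence read after 20 min at RT, 525/598 nm.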
RE007 growth inh – less growth of the S. pombe RE007 Vpr strain | S. pombe RE007 Vpr strain, BacTiter-Glo ATP luminescence, 24 h | Potency, µM (titrated, usually from 92.2 µM), without a hit: at the highest dose activity change, negative = less growth, actives largely listed as inhibitors | 0.21% of 360,000 active; active means well fitted falling curve with a large enough effect; inconclusive means small, poorly fitted or top-dose-only effect; inactive means no such curve, though single readings can be large or run the other way; further: potency means the concentration at half of the fitted maximal effect; on the % scale 0 is the no-effect control and ±100 the full control effect; nearly all actives have a fitted effect of over 50% in size
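Fission yeast RE007 carrying one integrated HIV-1 vpr copy, seeded at OD 0.01 in PMG+AL medium with 23 nL pinned compound. Grown 24 h at 30 degrees; viability read by BacTiter-Glo luminescence after 5 min.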
LmPK inh – blocks Leishmania mexicana pyruvate kinase activity | Q27686 | purified LmPK, Kinase-Glo ATP luminescence, 1 h | Potency, µM (doses to about 57.5 µM), inactives show at the highest dose activity change, negative = inhibition, most hits filed as inhibitors | 0.37% of 290,000 active; further: potency means the concentration at half of the fitted maximal effect; on the % scale 0 is the no-effect control and ±100 the full control effect
Target sequence (Q27686 whole entry, looked up): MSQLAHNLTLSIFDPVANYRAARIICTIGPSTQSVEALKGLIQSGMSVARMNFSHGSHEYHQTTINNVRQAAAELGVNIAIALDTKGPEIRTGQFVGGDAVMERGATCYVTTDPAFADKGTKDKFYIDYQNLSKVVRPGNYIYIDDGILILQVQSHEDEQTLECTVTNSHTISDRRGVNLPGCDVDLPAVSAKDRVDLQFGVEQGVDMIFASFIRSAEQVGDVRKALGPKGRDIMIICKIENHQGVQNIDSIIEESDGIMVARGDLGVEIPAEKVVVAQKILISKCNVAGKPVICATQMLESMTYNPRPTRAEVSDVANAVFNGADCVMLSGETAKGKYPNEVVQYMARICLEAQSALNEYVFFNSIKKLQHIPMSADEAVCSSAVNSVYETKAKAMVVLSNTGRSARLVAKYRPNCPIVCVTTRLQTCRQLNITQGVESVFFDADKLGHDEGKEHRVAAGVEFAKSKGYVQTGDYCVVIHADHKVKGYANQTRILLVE
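Kinase-Glo luminescence read after 1 h RT reaction of 0.1 nM LmPK with 0.5 mM PEP and 0.1 mM ADP. Activity scaled between uninhibited and enzyme-free controls.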
NS1 function inh – inhibitors of influenza NS1 protein function; Potency, µM (titrated, usually from 46.1 µM), inactives show at the highest dose activity, positive = more growth; AID 2326; 0.4% of 270,000 active; calls by dose curve; further: potency means the concentration at half of the fitted maximal effect; actives are rising curves; nearly all actives have a fitted effect of over 50% in size
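A cell-based growth assay was used: compounds that relieve NS1-induced slow growth of budding yeast raise OD600. Assay medium was yeast nitrogen base with ammonium sulphate and -URA supplement, pH 6.0, with 2% galactose.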
NS1 inh valid – influenza NS1 function inhibition validation; influenza NS1 function cell assay, 15-point titration; activity change, negative = inhibition, % at 32.9 µM; shares compounds with NS1 function inh; 1,400 tested, under 10 active; calls by dose curve; further: 0% is about no effect
Flu PR8 replic – influenza NS1 inhibitors: inhibition of influenza A/PR/8/34 replication | shares compounds with NS1 function inh | MDCK infected influenza A/PR/8/34, virus titer TCID50; hits give low values | virus titer (log TCID50), log10 TCID50 at 5 µM | 30% of 95 active | AID 504647; call rule not given here
Giardia growth – inhibitors of Giardia lamblia growth. shares compounds with Giardia FBPA inh-1. Giardia lamblia trophozoite growth inhibition. Potency, µM (titrated, usually from 57.5 µM), for inactives: top-dose activity change, negative = inhibition, most hits filed as inhibitors. 5% of 1,500 active;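 further: potency means the concentration at half of the fitted maximal effect; trophozoites exposed to compound for 48 h at 37 °C; on the % scale 0 is the no-effect control and ±100 the full control effect; nearly all actives have a fitted effect of over 70% in size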
Mammalian tox – mammalian cytotoxicity of Giardia aldolase inhibitor hits | Potency, µM (series often up to 57.5 µM), for the others: at the highest dose viability change, negative = toxicity, usual class: inhibitors | 4% of 1,500 active | shares compounds with Giardia FBPA inh-1 | mammalian cell viability counter-screen, qHTS;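 further: Chinese hamster ovary cells used as mammalian cytotoxicity surrogate; viability measured as cellular ATP by luminescence; potency means the concentration at half of the fitted maximal effect; compound exposure lasted 48 h before reading; on the % scale 0 is the no-effect control and ±100 the full control effect; nearly all actives have a fitted effect of over 60% in size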
Giardia FBPA inh-2 – confirmation of Giardia fructose-bisphosphate aldolase inhibitors | purified Giardia aldolase enzyme activity, qHTS | shares compounds with Giardia FBPA inh-1 | Potency, µM (top dose mostly 57.5 µM), for the others: at the highest dose activity change, negative = inhibition, usual class: inhibitors | AID 2787 | 5% of 1,500 active; further: potency means the concentration at half of the fitted maximal effect; on the % scale 0 is the no-effect control and ±100 the full control effect; nearly all actives have a fitted effect of over 45% in size
Rabbit aldolase – selectivity test for Giardia aldolase inhibitors: rabbit aldolase. shares compounds with Giardia FBPA inh-1. Rabbit muscle FBPA enzyme inhibition, selectivity counter-screen. Potency, µM (top dose mostly 57.5 µM), for the others: top-dose activity, negative = inhibition, most hits filed as inhibitors. 4% of 1,500 active. AID 2794; further: potency means the concentration at half of the fitted maximal effect; on the % scale 0 is the no-effect control and ±100 the full control effect; nearly all actives have a fitted effect of over 60% in size
Target sequence (P00883 whole entry, looked up): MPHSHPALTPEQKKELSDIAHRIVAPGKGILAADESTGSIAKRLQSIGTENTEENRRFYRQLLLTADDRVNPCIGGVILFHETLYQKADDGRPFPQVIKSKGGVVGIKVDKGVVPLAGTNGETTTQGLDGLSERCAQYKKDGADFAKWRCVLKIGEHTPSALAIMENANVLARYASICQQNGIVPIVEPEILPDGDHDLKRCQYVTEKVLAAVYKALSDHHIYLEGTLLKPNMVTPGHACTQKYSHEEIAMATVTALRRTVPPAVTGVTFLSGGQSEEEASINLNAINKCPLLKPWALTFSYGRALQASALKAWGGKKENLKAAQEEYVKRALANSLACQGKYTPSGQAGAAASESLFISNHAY
GAPDH counter – counter-screen for Giardia aldolase inhibitors: GAPDH coupling enzyme; shares compounds with Giardia FBPA inh-1; GAPDH coupling enzyme counterscreen, biochemical, qHTS; Potency, µM (titrated, usually from 57.5 µM), without a hit: at the top dose activity change, negative = inhibition, most hits filed as inhibitors; 6% of 1,500 active; AID 2795; further: potency means the concentration at half of the fitted maximal effect; on the % scale 0 is the no-effect control and ±100 the full control effect; nearly all actives have a fitted effect of over 55% in size
The depositor's hits bear a star; u = inconclusive; x = no result given; [ ] = dose if it differs, or a comment. Sampled rows, rich in hits. Any-hit rate of the full collection: about 3.5%. Unless noted, the call rests on the fitted dose curve; in most records, active means well fitted curve in the direction sought with a large enough effect; inconclusive means small, poorly fitted or top-dose-only effect, or another doubt; inactive means no such curve, though single readings can be large; an effect the other way counts as inactive or inconclusive.

SMILES	Sm TGR inh	TbPYK inhibitor	Giardia FBPA inh-1	RE007 growth inh	LmPK inh	NS1 function inh	NS1 inh valid	others
CCc1ccc2oc(-c3cc(N)cc(C)c3O)nc2c1	-26%	-9%	-16%	-13%	-9%	14µM*	19
CC1=C(C(=O)Nc2ccccc2)C(c2cccnc2)n2nc(SCc3ccccc3Cl)nc2N1 (stereo not drawn)	3%	6%	x	x	x	x	x
N[C@@H](CO)C(=O)NNCc1ccc(O)c(O)c1O	x	0%	5µM*	x	x	x	x	Giardia growth=10%[19.1 µM];Mammalian tox=-2%[28.7 µM];Giardia FBPA inh-2=u;Rabbit aldolase=u;GAPDH counter=u
COc1ccc(Cc2c(O)[nH]c(=S)[nH]c2=O)cc1	2%	u	25µM*	14%	-2%	2%	x	Giardia growth=-13%[10.4 µM];Mammalian tox=15%;Giardia FBPA inh-2=-6%;Rabbit aldolase=11%;GAPDH counter=11%
O=C(Nc1ccccc1)Nc1ccc(S(=O)(=O)N2CCCCC2)cc1	0%	-2%	-4%	4%	3%	-33%	x
CCc1ccc(C2CC(=O)N(c3cccc(C(F)(F)F)c3)C3=C2C(=O)OC3)cc1 (stereo not drawn)	1%	1%	x	x	x	x	x
Cc1cc(C)c2nc(N3CCN(C)CC3)c(C#N)cc2c1	-3%	-3%	-5%	2%	3%	6.3µM*	-24
S=C(Nc1cccc(Cl)c1)Nc1cccc2cnccc12	25µM*	-24%	0.25µM*	-35%	5%	-29%	x	Giardia growth=12%[38.3 µM];Mammalian tox=10%;Giardia FBPA inh-2=u;Rabbit aldolase=u;GAPDH counter=25µM*
COc1ccccc1N1CCN(S(=O)(=O)c2ccc(-c3ccno3)cc2OC)CC1	-7%	0%	x	x	x	x	x
Cc1nnc(NC(=O)CN2CC(C)OC(C)C2)s1 (stereo not drawn)	-13%	-2%	2.5µM*	0%	-7%	14%	x	Giardia growth=-5%[38.3 µM];Mammalian tox=-7%;Giardia FBPA inh-2=0%;Rabbit aldolase=2%;GAPDH counter=4%
Cc1ccccc1-c1cc(=O)c2ccccc2o1	x	8%	x	-30%	x	x	x
O=C(COc1ccccc1)N(Cc1cccnc1)c1nc2c(F)cc(F)cc2s1	-1%	7%[15.4 µM]	x	x	x	x	x
O=C(Nc1ccc(NC(=S)NC(=O)c2cccs2)cc1)c1ccccc1	14%	4%	-11%	2%	1%	17%	x
O=C(Cn1cnc2scc(-c3ccc(Cl)cc3)c2c1=O)N1CCOCC1	1%	6%	1%	-8%	1%	u	-16
O=C(O)COc1ccc(Br)cc1/C=N\Nc1ccccn1	-7%	2%	11µM*	1%	-2%	1%	x	Giardia growth=-20%;Mammalian tox=-7%;Giardia FBPA inh-2=4%;Rabbit aldolase=10%;GAPDH counter=15%
CCN(C(=O)Cn1c(=O)n(CCCS(=O)(=O)C2CCCCC2)c(=O)c2ccccc21)c1cccc(C)c1	3%	-2%	x	x	x	x	x
CN1C(=O)C(c2nnc(Nc3cccc4ccccc34)s2)C2CC1(C)Oc1ccccc12 (stereo not drawn)	-1%	2%	-8%	-8%	0%	11µM*	-21
C/C(CC(=O)N(C(C)C)C(C)C)=N\NC(=O)COc1ccc(Br)cc1Br	1%	3%	6%	0%	2%	11µM*	u
Cc1ccc2nc(Cl)c3cc(C(=O)NC4CCCCC4)sc3c2c1	-4%	-7%	x	x	x	x	x
O=C(COc1cccc(Cl)c1)N1CCC(c2nc3ccccc3o2)CC1	5%	0%	x	x	x	x	x
COc1ccc(C2Nc3ccccc3C(=O)N2Cc2ccco2)cc1CN1C(=O)c2ccccc2C1=O (stereo not drawn)	u	3%	2%	15%	5%	22%	x
CCn1c(SCC(=O)Nc2ccc(C)cc2Br)nnc1-c1nonc1NC(C)=O	-12%	-1%	x	x	x	x	x
Nc1c(C(=O)NCc2ccco2)sc2nc(N3CCOCC3)c3c(c12)CCCC3	u	-17%	u	-14%	-11%	25µM*	0
COc1ccccc1OCC(=O)NCc1ccco1	-20%	3%	8%	27%	0%	-8%	x
CC(=O)OC[C@@]1(O)C[C@@]23CC[C@@H]4c5ccoc5CC[C@@]4(C)[C@@H]2CCC1C3	x	x	6%	x	x	x	x
SMILES	Sm TGR inh	TbPYK inhibitor	Giardia FBPA inh-1	RE007 growth inh	LmPK inh	NS1 function inh	NS1 inh valid	others
CC(C)C[C@H](NC(=O)c1[nH]cnc1C(=O)N[C@@H](C)C(=O)OCc1ccccc1)C(=O)OC(C)(C)C	0%	-5%	-29%	-8%	4%	13µM*	-28
Cc1cc(C)c2c(n1)sc1c(-c3ccccc3)c(C#N)c(N)nc12	-2%	u	14%	0%	1%	4.5µM*	2
CCNc1ncc2nc(-c3ccc(OC)cc3)c(=O)n(Cc3cccs3)c2n1	x	x	3%	x	x	x	x
C/C(=N\NC(N)=S)c1ccccc1	6%	-3%	16µM*	-4%	1%	-3%	x	Giardia growth=27%;Mammalian tox=7%;Giardia FBPA inh-2=6%;Rabbit aldolase=5%;GAPDH counter=7%
CCOC(=O)c1ccc(N2C(=O)c3n[nH]c(C)c3C2c2ccc(OC)cc2OC)cc1 (stereo not drawn)	-7%	3%	6%	14%	2%	5µM*	-9
CC1CC(C)C(=O)C(C(O)CC2CC(=O)NC(=O)C2)C1 (stereo not drawn)	x	3%[157 µM]	x	x	x	x	x
Cc1nc2ccn(Cc3ccccc3)c(=O)c2cc1C(=O)NCc1ccccc1F	22%	7%	x	x	x	x	x
